Activity calls are given as the source filed them.
Tests used:
[1] = A549 cell viability effects, profiling panel, calcein-AM fluorescence, 48 h, basal (AID 1162); conditions: higher = more signal
[2] = adipocyte viability effects, profiling panel, cell-based, 3T3-L1 adipocytes, calcein-AM fluorescence, 48 h, basal (AID 1163); conditions: 3T3-L1 adipocytes viability, higher = more signal
[3] = HepG2 cell viability effects, profiling panel, calcein-AM fluorescence, 48 h, basal (AID 1164); conditions: higher = more signal
[4] = MM1S cell viability effects, profiling panel, calcein-AM fluorescence, 48 h, basal (AID 1165); conditions: higher = more signal;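 note: viability of MM1S multiple myeloma cells under basal unstimulated conditions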
[5] = basal RPMI8226 viability, no added stimulus, profiling panel, cell-based, calcein-AM fluorescence, 48 h, PK04 Diversity Set (AID 1166); conditions: RPMI8226 myeloma viability, higher = more signal;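 note: cells grown under basal conditions without added stimulus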
[6] = basal HepG2 mitochondrial membrane potential changes, profiling panel, cell-based, JC-1 fluorescence, 24 h, 100 nL compound (AID 1167); conditions: higher = more signal
[7] = basal 3T3-L1 adipocyte mitochondrial potential changes, profiling panel, cell-based, JC-1 fluorescence, 3T3-L1 adipocytes, 24 h, 100 nL compound (AID 1168); conditions: JC-1 mitochondrial fluorescence, higher = more signal, called active from +8 up or from −8 down
[8] = basal RPMI8226 mitochondrial membrane potential changes, profiling panel, cell-based, JC-1 fluorescence, 24 h, 100 nL compound (AID 1169); conditions: RPMI8226 myeloma, JC-1 mitochondrial potential fluorescence, higher = more signal
[9] = basal MM1S mitochondrial membrane potential changes, profiling panel, cell-based, JC-1 fluorescence, 24 h, 100 nL compound (AID 1170); conditions: higher = more signal
[10] = A549 lung cancer cell viability effects, profiling panel, resazurin fluorescence, 24 h, PK04 Diversity Set (AID 1171); conditions: higher = more signal, called active from +8 up or from −8 down
Note: test concentration not given here.

Q: Which z-score [1] does the source give for O=C1OCCC=C[C@H]2OC34C=CCN(CCN5CCOCC5)C(=O)[C@H]3N(CCCCCCO)C(=O)[C@@H]4C12 (stereo not given in full) here?
A: The z-score was 0.758.

Q: What about the z-score [2] of the same compound?
A: Its z-score is -3.63.

Q: What about the z-score [3] of the same compound?
A: Its z-score is 0.821.

Q: What about the z-score [4] of the same compound?
A: Its z-score is 1.32.

Q: What about the z-score [5] of the same compound?
A: Its z-score is 0.477.

Q: And the z-score [6]?
A: Its z-score is 1.07.

Q: And the z-score [7]?
A: The z-score was -0.347 (inactive).

Q: And the z-score [8]?
A: The z-score was 0.0953.

Q: And the z-score [9]?
A: Its z-score is 0.341.

Q: What about the z-score [10] of the same compound?
A: The z-score was 0.459 (inactive).

Q: What does the source list for CCCN1C(=O)[C@]2(CCS(=O)(=O)c3ccccc3)N=C(c3ccc(OCCCO)cc3)O[C@@H]2c2ccccc21?
A: z-score [1]: 1.27; z-score [2]: 1.86; z-score [3]: -0.801; z-score [4]: 0.0361; z-score [5]: -1.97; z-score [6]: 0.28; z-score [7]: -0.494 (inactive); z-score [8]: -0.917; z-score [9]: -1.28; z-score [10]: -1.57 (inactive)

Q: With COCCOC(=O)N1C(=O)[C@@]2(c3cc(C#CC4=CCCCC4)ccc31)[C@H](C(=O)Nc1nc3ccccc3s1)[C@H]1C(=O)O[C@H](c3ccccc3)[C@H](c3ccccc3)N1[C@@H]2c1ccc(OCCO)cc1 as the compound, how does the z-score [1] read?
A: Its z-score is -0.104.

Q: What about the z-score [2] of the same compound?
A: Its z-score is 0.747.

Q: And the z-score [3]?
A: The z-score was 0.185.

Q: And the z-score [4]?
A: Its z-score is -0.953.

Q: What about the z-score [5] of the same compound?
A: Its z-score is -0.856.

Q: And the z-score [6]?
A: The z-score was -2.95.

Q: And the z-score [7]?
A: Its z-score is 0.662 (inactive).

Q: And the z-score [8]?
A: Its z-score is -0.583.

Q: What about the z-score [9] of the same compound?
A: Its z-score is -1.12.

Q: What about the z-score [10] of the same compound?
A: The z-score was -0.309 (inactive).

Q: With CCCC#C[Si](O[C@H](CC)c1cn([C@H](CO)Cc2ccccc2)nn1)(C(C)C)C(C)C as the compound, how does the z-score [1] read?
A: Its z-score is 0.0096.

Q: What about the z-score [2] of the same compound?
A: The z-score was -0.263.

Q: And the z-score [3]?
A: Its z-score is 0.0341.

Q: What about the z-score [4] of the same compound?
A: Its z-score is -1.21.

Q: What about the z-score [5] of the same compound?
A: The z-score was 0.0028.

Q: What about the z-score [6] of the same compound?
A: Its z-score is -0.371.

Q: And the z-score [7]?
A: The z-score was 0.406 (inactive).

Q: What about the z-score [8] of the same compound?
A: Its z-score is 0.78.

Q: And the z-score [9]?
A: Its z-score is -0.752.

Q: And the z-score [10]?
A: The z-score was 0.401 (inactive).

Q: What does the source list for O=C(NCc1ccccc1)[C@@]1(CCS(=O)(=O)c2ccccc2)N=C(c2ccc(OCCCO)cc2)O[C@H]1c1ccccc1?
A: z-score [1]: 0.364; z-score [2]: -0.153; z-score [3]: -0.203; z-score [4]: -0.335; z-score [5]: -0.672; z-score [6]: 1.17; z-score [7]: 0.802 (inactive); z-score [8]: -0.935; z-score [9]: -1.58; z-score [10]: -0.541 (inactive)

Q: Which z-score [1] does the source give for O=C1O[C@@H](c2ccccc2)[C@@H](c2ccccc2)N2[C@@H](c3ccc(OCCO)cc3)[C@]3(C(=O)Nc4ccccc43)[C@@H](C(=O)NC[C@H](O)c3ccccc3)[C@H]12 here?
A: The z-score was -0.462.

Q: And the z-score [2]?
A: Its z-score is -0.0144.

Q: And the z-score [3]?
A: The z-score was -0.328.

Q: What about the z-score [4] of the same compound?
A: Its z-score is -0.38.

Q: And the z-score [5]?
A: Its z-score is -0.575.

Q: And the z-score [6]?
A: Its z-score is -1.76.

Q: And the z-score [7]?
A: The z-score was -0.872 (inactive).

Q: What about the z-score [8] of the same compound?
A: The z-score was -0.53.

Q: And the z-score [9]?
A: Its z-score is -0.226.

Q: What about the z-score [10] of the same compound?
A: Its z-score is 0.496 (inactive).

Q: With O=C1c2ccccc2[C@](Cc2ccccc2I)(C(=O)NC2CC2)[C@H](c2ccc(CO)cc2)N1Cc1ccccc1 as the compound, how does the z-score [1] read?
A: Its z-score is 0.465.

Q: What about the z-score [2] of the same compound?
A: Its z-score is -0.241.

Q: What about the z-score [3] of the same compound?
A: Its z-score is -0.236.

Q: What about the z-score [4] of the same compound?
A: The z-score was -0.349.

Q: And the z-score [5]?
A: Its z-score is -0.253.

Q: What about the z-score [6] of the same compound?
A: The z-score was 0.478.

Q: What about the z-score [7] of the same compound?
A: The z-score was 0.174 (inactive).

Q: And the z-score [8]?
A: Its z-score is -0.679.

Q: And the z-score [9]?
A: Its z-score is 0.00466.

Q: What about the z-score [10] of the same compound?
A: Its z-score is 1.47 (inactive).

Q: With COc1ccc(CCNC(=O)[C@@H]2c3ccccc3C(=O)N(C3Cc4ccccc4C3)[C@H]2c2ccc(CO)cc2)cc1 as the compound, how does the z-score [1] read?
A: The z-score was 0.595.

Q: What about the z-score [2] of the same compound?
A: Its z-score is 0.0644.

Q: What about the z-score [3] of the same compound?
A: The z-score was 0.0079.

Q: What about the z-score [4] of the same compound?
A: Its z-score is -0.532.

Q: What about the z-score [5] of the same compound?
A: The z-score was -0.0245.

Q: And the z-score [6]?
A: Its z-score is 1.6.

Q: What about the z-score [7] of the same compound?
A: The z-score was 0.00592 (inactive).

Q: What about the z-score [8] of the same compound?
A: Its z-score is -0.78.

Q: And the z-score [9]?
A: Its z-score is -0.0799.

Q: What about the z-score [10] of the same compound?
A: The z-score was 1.39 (inactive).

Q: For CC(C)(C)OC(=O)CC[C@@]1(C(N)=O)N=C(c2ccc(OCCCO)cc2)O[C@@H]1c1ccccc1, which z-score [1] is on record?
A: The z-score was 0.298.

Q: And the z-score [2]?
A: The z-score was -0.0721.

Q: What about the z-score [3] of the same compound?
A: Its z-score is 0.105.

Q: And the z-score [4]?
A: Its z-score is 0.0092.

Q: And the z-score [5]?
A: Its z-score is 0.658.

Q: What about the z-score [6] of the same compound?
A: The z-score was -0.318.

Q: And the z-score [7]?
A: The z-score was -0.191 (inactive).

Q: What about the z-score [8] of the same compound?
A: The z-score was 0.919.

Q: And the z-score [9]?
A: The z-score was -0.0322.

Q: And the z-score [10]?
A: The z-score was 0.293 (inactive).

Q: Which results are given for CC(C)(C)C(=O)N[C@@H](c1ccc(Cl)cc1)[C@]1(C)C[C@H]1C1CCCCC1?
A: z-score [1]: -1.07; z-score [2]: 0.459; z-score [3]: -0.492; z-score [4]: -1.22; z-score [5]: -1.43; z-score [6]: 4.37; z-score [7]: -0.594 (inactive); z-score [8]: -0.533; z-score [9]: 0.162; z-score [10]: -0.466 (inactive)

Q: Which z-score [1] does the source give for CN(C)CCCNC(=O)[C@@]1(c2ccc([N+](=O)[O-])cc2)CC(=O)N(C2CCCCC2)[C@@H]1c1ccc(CO)cc1 here?
A: Its z-score is 0.259.

Q: What about the z-score [2] of the same compound?
A: Its z-score is -0.272.

Q: What about the z-score [3] of the same compound?
A: Its z-score is 0.23.

Q: And the z-score [4]?
A: The z-score was -0.432.

Q: And the z-score [5]?
A: Its z-score is -1.43.

Q: And the z-score [6]?
A: Its z-score is 0.259.

Q: What about the z-score [7] of the same compound?
A: The z-score was 0.255 (inactive).

Q: What about the z-score [8] of the same compound?
A: Its z-score is 0.956.

Q: And the z-score [9]?
A: Its z-score is -0.435.

Q: What about the z-score [10] of the same compound?
A: The z-score was 0.497 (inactive).

Q: Which results are given for O=C(NCC(F)(F)F)[C@@H]1c2ccccc2C(=O)N(C2CCCCC2)[C@H]1c1ccc(CO)cc1?
A: z-score [1]: 0.216; z-score [2]: 0.48; z-score [3]: 0.354; z-score [4]: -0.515; z-score [5]: 0.597; z-score [6]: 0.912; z-score [7]: -1.29 (inactive); z-score [8]: 0.329; z-score [9]: 1.67; z-score [10]: 1.21 (inactive)

Q: Which results are given for COc1ccc(C(O)C2C=CC3C(=O)N(c4ccccc4)C(=O)C3N2Nc2ccc(C(C)C)cc2)cc1OCc1ccccc1 (stereo not given)?
A: z-score [1]: 0.997; z-score [2]: -1.42; z-score [3]: 0.915; z-score [4]: -0.737; z-score [5]: -0.63; z-score [6]: -0.318; z-score [7]: -0.116 (inactive); z-score [8]: -0.427; z-score [9]: -0.173; z-score [10]: -0.193 (inactive)

Q: For O=C1C2C=CC(C(O)c3ccc(F)cc3)N(Nc3ccccc3F)C2C(=O)N1c1ccccc1 (stereo not given), which z-score [1] is on record?
A: The z-score was -1.39.

Q: And the z-score [2]?
A: The z-score was -1.1.

Q: What about the z-score [3] of the same compound?
A: The z-score was -1.47.

Q: What about the z-score [4] of the same compound?
A: The z-score was -0.389.

Q: What about the z-score [5] of the same compound?
A: The z-score was -0.233.

Q: And the z-score [6]?
A: Its z-score is -1.73.

Q: What about the z-score [7] of the same compound?
A: Its z-score is -1.08 (inactive).

Q: What about the z-score [8] of the same compound?
A: Its z-score is -0.143.

Q: And the z-score [9]?
A: Its z-score is 0.396.

Q: And the z-score [10]?
A: The z-score was 0.0853 (inactive).

Q: For COc1ccc([Si](C)(C)[C@H]2[C@H](CCn3cc([C@H](O)c4ccccc4)nn3)O[C@@]3(C(=O)N(Cc4cccc(N5CCOC5=O)c4)c4ccccc43)[C@@H]2C)cc1, which z-score [1] is on record?
A: The z-score was 0.377.

Q: And the z-score [2]?
A: The z-score was 0.283.

Q: And the z-score [3]?
A: Its z-score is 0.243.

Q: And the z-score [4]?
A: Its z-score is -1.32.

Q: And the z-score [5]?
A: The z-score was -0.332.

Q: And the z-score [6]?
A: The z-score was -0.242.

Q: What about the z-score [7] of the same compound?
A: Its z-score is -0.537 (inactive).

Q: And the z-score [8]?
A: Its z-score is -0.463.

Q: What about the z-score [9] of the same compound?
A: The z-score was -0.637.

Q: What about the z-score [10] of the same compound?
A: Its z-score is -1.06 (inactive).

Source: PubChem BioAssay
